Source: PubChem BioAssay (NCI)
The panel holds about 79,000 compounds, 15% with a hit somewhere; the sample as a whole holds those more often. Active and inactive are the calls of the source. Cut-off read from the data, not from the text of the source: active = growth inhibition above about 70%; inactive = the rest.

Columns and labels:
[1] = NCI Yeast Anticancer Drug Screen. Data for the rad52 strain (AID 147);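 note: 0% = growth of vehicle-treated control cultures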; conditions: S. cerevisiae rad52 mutant growth inhibition, hits give high values
Summary of the method: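 Screen used a yeast mutant impaired in DNA repair. After compound exposure, growth was measured. Values reflect inhibition compared with vehicle-treated cells.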

[2] = NCI Yeast Anticancer Drug Screen. Data for the wt1 strain (AID 149);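 note: 0% = growth of vehicle-treated wt1 cultures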; conditions: S. cerevisiae wt1 strain (SPY 50644) growth inhibition, hits give high values
Summary of the method: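 Using yeast strain wt1, compound-induced growth inhibition was determined against vehicle-treated cultures.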

[3] = NCI Yeast Anticancer Drug Screen. Data for the rad50EPP+ strain (AID 151);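 note: 0% = growth of vehicle-treated control cultures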; conditions: S. cerevisiae rad50 mutant strain, hits give high values
Summary of the method: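 Exposing the rad50EPP+ strain to each compound, growth was compared with vehicle-only cultures to give inhibition.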

[4] = NCI Yeast Anticancer Drug Screen. Data for the mgt1 strain (AID 153); conditions: S. cerevisiae mgt1 mutant growth inhibition, hits give high values
Summary of the method: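 Genetically defined yeast (mgt1) treated with compound; inhibition of growth expressed against vehicle-treated controls.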

[5] = NCI Yeast Anticancer Drug Screen. Data for the rad50 strain (AID 155);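 note: 0% = growth of vehicle-only cultures of the same strain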; conditions: S. cerevisiae rad50 strain growth inhibition, hits give high values
Summary of the method: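 Relative growth inhibition (compound vs vehicle) was measured in yeast with a defined repair-gene alteration.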

[6] = NCI Yeast Anticancer Drug Screen. Data for the mec2-1 strain (AID 157); conditions: S. cerevisiae mec2-1 strain, hits give high values
Summary of the method: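 Readout is yeast growth inhibition, normalised to vehicle-treated controls, in the mec2-1 strain exposed to compound.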

[7] = NCI Yeast Anticancer Drug Screen. Data for the rad14 strain (AID 159);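 note: 0% = growth of vehicle-treated control cultures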; conditions: S. cerevisiae rad14 strain growth inhibition, hits give high values
Summary of the method: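 Screen for anticancer potential: a yeast strain altered in DNA damage repair is grown with compound, and reduced growth is quantified against vehicle controls.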

[8] = at 5.0 µM (retest, dose inferred, filed as 0.5)
[9] = at 50.0 µM (retest, dose inferred, filed as 5.0)

Measured: growth inhibition

CCC(/C=C/c1ccccc1)=N\Nc1ccc(Cl)cc1
active: [1]; at 33.0 µM 86% | [1]; at 100.0 µM 93% | [2]; at 100.0 µM 93% | [5]; at 33.0 µM 77% | [5]; [9] 83% | [5]; at 50.0 µM 97.6% | [5]; at 100.0 µM 93% | [6]; [9] 80% | [6]; at 50.0 µM 85.5% | [7]; at 100.0 µM 76%
inactive: [1]; at 1.2 µM -1% | [1]; at 3.7 µM 2% | [1]; at 11.0 µM -1% | [2]; at 1.2 µM 0% | [2]; at 3.7 µM -2% | [2]; at 11.0 µM -6% | [2]; at 33.0 µM 48% | [3]; at 1.2 µM 4% | [3]; at 3.7 µM 9% | [3]; at 11.0 µM 19% | [3]; at 33.0 µM 17% | [3]; at 100.0 µM 19% | [4]; at 1.2 µM -4% | [4]; at 3.7 µM 4% | [4]; at 11.0 µM 7% | [4]; at 33.0 µM 5% | [4]; at 100.0 µM 50% | [5]; at 1.2 µM 3% | [5]; at 3.7 µM 9% | [5]; [8] 2% | [5]; at 11.0 µM 12% | [6]; at 1.2 µM 0% | [6]; at 3.7 µM 5% | [6]; [8] -3% | [6]; at 11.0 µM 9% | [6]; at 33.0 µM 6% | [6]; at 100.0 µM 52% | [7]; at 1.2 µM 0% | [7]; at 3.7 µM 0% | [7]; at 11.0 µM 3% | [7]; at 33.0 µM 0%
